Each structure is given as a SMILES string. The source made the active and inactive calls. The calls were made as follows: active = hit-call score of the fitted dose curve at least 0.9, where 1 is the maximum; inactive = score below 0.9.

Read-out in this assay: Peroxisomal acyl-coenzyme A oxidase 1 (ACOX1) gene, ACOX1 (gene 51)
Briefly: LTEA_HepaRG_ACOX1: Life Technologies and Expression Analysis (LTEA) Assay for Peroxisomal acyl-coenzyme A oxidase 1 (ACOX1) gene using HepaRG (AID 2283467). The note with it: mRNA level, 48 h; actives raise or lower the signal. How it is done: LTEA_HepaRG is a cell based, multiplexed-readout assay that uses HepaRG, a human liver cell line, with measurements taken at 48 hours after chemical dosing on a 96-well plate.LTEA_HepaRG_ACOX1 is one of 102 assay component(s) measured in the LTEA HepaRG cell culture assay. It is a marker of Steatosis.Data from the assay component LTEA_HepaRG_ACOX1 was analyzed into 1 endpoint. This assay endpoint, LTEA_HepaRG_ACOX1, was analyzed with bidirectional fitting relative to DMSO as the negative control and baseline of activity. Using a type of inducible reporter, measures of mRNA induction for gain or loss-of-signal activity can be used to understand regulation of transcription factor activity. To generalize the intended target to other relatable targets, this assay endpoint is annotated to the oxidase intended target family, where the subfamily is steatosis.
A total of 1060 chemcials from the ToxCast library were tested in eight-point concentration-response experiments. Cell culture and cytotoxicity assays were conducted at Thermo Fisher Scientific's Custom Services facility (Madison, WI). A single lot of human HepaRG cells (Thermo Fisher Scientific, Frederick, MD) was used for the cell culture experiments. 96-well format collagen type I coated plates of human HepaRG cells were prepared using established methods. Briefly, cryopreserved HepaRG cells were thawed, plated at a density of approximately 100,000 cells/well in HepaRG Thaw, Plate, and General Purpose media (HPRG770, Thermo Fisher Scientific), and incubated for 48 hours. 0.5% DMSO was selected as vehicle control to balance the requisite need of DMSO in HepaRG cultures to maintain differentiation (for example, baseline metabolism, proportions of hepatocytes vs. cholangiocytes), while enabling further hepatic receptor pathway activation (for example, PXR and CAR) in response to chemical exposure. 48 hours after plating, the culture medium was replaced with HepaRG Serum-Free Incudtion Media. Cells were exposed to each test chemical in duplicate and maintained in CO2 incubators for another 48 hours. Chemical plates were thawed to room temperature and 200x concentrations of treatment groups were prepared. 8-point conentration-reponse curves were made with the highest exposure at 100 uM, followed by half-log dilutions, all in 0.5% DMSO. Each test plate contained variouse controls, induction positive controls (1mM phenobarbital), cytotoxicity positive controls ([…] aflatoxin B1), vehicle controls (0.5% DMSO), and total lysis controls (0.5% DMSO). Cell morphology images were taken using an Essen IncuCyte FLR automated microscope, with six 96-well plates imaged in about 24 minutes. Images were captured and exported and JPEG files. Spent culture media was transfered to black-well plates for the LDH assay, and remaining media was sorted at -80 C for later use. Cells were treated with RLT buffer and frozen until shipped for gene expression analysis. Total RNA was isolated from the cell suspension in 75 uL of Buffer RLT (Qiagen, Germantown, MD 20874) by Quintiles/Expression Analysis (Durham, NC) using a custom isolation procedure. Total RNA from each plate well was transferred to a preamplification plate. Fluidigm's 96.96 Dynamic ArrayTM (Fluidigm, Amsterdam, the Netherlands) technology was used for gene expression analyses by quantitative reverse transcription polymerase chain reaction (qRT-PCR, performed by Quintiles/Expression Analysis, Durham, NC)89. Standard TaqManTM Assays (Applied Biosystems/ThermoFisher Scientific, Foster City, CA) were used to assess the expression of 93 genes selected based on their selectivity and sensitivity to important hepatic receptors known to be modulated by environmental chemicals; importance in human hepatocyte functionality; and hepatotoxicity. […]
Turning to `CC(C)(C)OOC(C)(C)C`, the call was inactive.

Regarding `CCOP(=S)(OCC)SCSCC`, the outcome was inactive. `O=[N+]([O-])c1ccccc1`: the outcome was inactive. Turning to `CC(Cc1ccc(OCC(=O)O)cc1)NCC(O)c1csc(C(F)(F)F)n1` (stereo not given), the outcome was inactive. `c1ccc2c(c1)Nc1ccccc1S2`: the result was inactive. Regarding `OCC1CO1` (stereo not given), the compound was classed as inactive. Next, `CCOc1ccc(C(C)(C)COCc2cccc(Oc3ccccc3)c2)cc1`: “inactive”. Next, `CCC(C)(C)c1ccc(O)cc1`: “inactive”; `Cc1cccc(N)c1`: “inactive”. In the case of `O=P(Oc1ccccc1)(Oc1ccccc1)Oc1ccccc1`, the compound was classed as inactive. For the compound `Cc1ccc([N+](=O)[O-])cc1C`, the result was inactive. Next, `ClC(Cl)c1ccccc1`: “inactive”.

Turning to `CCNc1nc(Cl)nc(NC(C)(C)C)n1`, the compound was classed as inactive.

As to `CCOC(=O)c1ccccc1C(=O)OCC`, the compound was called inactive.

In the case of `ClC1=C(Cl)C2(Cl)C3C(Cl)C(Cl)CC3C1(Cl)C2(Cl)Cl` (stereo not given), the compound was classed as inactive.

As for `O=C(O)C(Cl)Cl`, the compound was called inactive. Next, `CCC1(c2ccccc2)C(=O)N=C(O)NC1=O` (stereo not given): “inactive”; `c1ccc(OP(Oc2ccccc2)Oc2ccccc2)cc1`: “inactive”. For `CC(C)(C)c1ccc(O)cc1`, the result was inactive. As for `O=C(O)C1C(C(=O)O)C2(Cl)C(Cl)=C(Cl)C1(Cl)C2(Cl)Cl` (stereo not given), the outcome was inactive. As for `CCOS(=O)(=O)OCC`, the compound was classed as inactive. Take `Nc1ccc(Cl)cc1`: the compound was classed as inactive. For `O=P1(N(CCCl)CCCl)NCCCO1` (stereo not given), the compound was classed as inactive. Next, `Nc1cc2c3c(c1)C(c1ccccc1)=N[C@@H](NC(=O)c1cccnc1)C(=O)N3CC2`: “inactive”. Next, `CN(C)C(=O)Cl`: “inactive”; `CCOP(=S)(Oc1ccc([N+](=O)[O-])cc1)c1ccccc1` (stereo not given): “inactive”; `c1nc[nH]n1`: “inactive”. Next, `Cc1ccc(O)cc1C`: “inactive”; `[N-]=[N+]=[N-]`: “inactive”. As to `O=[N+]([O-])c1ccc(Cl)c(Cl)c1`, the outcome was inactive.

With `COCCOCCO`, the outcome was inactive. Take `CC(Cl)(Cl)C(=O)O`: the call was inactive. Next, `Nc1ccc2ccccc2c1`: “inactive”; `CCCCc1ccccc1`: “inactive”; `CSC(C)(C)C=NO`: “inactive”.

Turning to `Cc1ccc(N)cc1N`, the compound was called inactive. As to `ClC(Cl)(Cl)c1ccccc1`, the call was inactive. For `CCN(CC)c1ccccc1`, the result was inactive. Next, `CCCCN(CCCC)N=O`: “inactive”; `CCCCN(CCCC)SN(C)C(=O)Oc1cccc2c1OC(C)(C)C2`: “inactive”.

The record behind these values is PubChem BioAssay (EPA / NIEHS).
